Measured values from PubChem BioAssay AID651768 (National Center for Advancing Translational Sciences (NCATS), 2012).
About 1,700 (0.47%) of roughly 360,000 compounds were called active. About 2% were inconclusive and are not listed. The call rests on the fitted dose curve; in most records, active means well fitted inhibition curve with a large enough effect; inconclusive means small, poorly fitted or top-dose-only effect; inactive means no such curve, though single readings can be large or run the other way. The entries come from a sample that favours actives as a whole.

These compounds were tested against Bifunctional 3'-5' exonuclease/ATP-dependent helicase WRN (Homo sapiens) (UniProt Q14191) (assay: qHTS for Inhibitors of WRN Helicase). Details: WRN helicase unwinding, fluorescent forked duplex, kinetic; series mostly up to 114 µM; activity change, negative = inhibition: at the top concentration.
Sequence of Bifunctional 3'-5' exonuclease/ATP-dependent helicase WRN (Homo sapiens) (Q14191 whole entry, looked up): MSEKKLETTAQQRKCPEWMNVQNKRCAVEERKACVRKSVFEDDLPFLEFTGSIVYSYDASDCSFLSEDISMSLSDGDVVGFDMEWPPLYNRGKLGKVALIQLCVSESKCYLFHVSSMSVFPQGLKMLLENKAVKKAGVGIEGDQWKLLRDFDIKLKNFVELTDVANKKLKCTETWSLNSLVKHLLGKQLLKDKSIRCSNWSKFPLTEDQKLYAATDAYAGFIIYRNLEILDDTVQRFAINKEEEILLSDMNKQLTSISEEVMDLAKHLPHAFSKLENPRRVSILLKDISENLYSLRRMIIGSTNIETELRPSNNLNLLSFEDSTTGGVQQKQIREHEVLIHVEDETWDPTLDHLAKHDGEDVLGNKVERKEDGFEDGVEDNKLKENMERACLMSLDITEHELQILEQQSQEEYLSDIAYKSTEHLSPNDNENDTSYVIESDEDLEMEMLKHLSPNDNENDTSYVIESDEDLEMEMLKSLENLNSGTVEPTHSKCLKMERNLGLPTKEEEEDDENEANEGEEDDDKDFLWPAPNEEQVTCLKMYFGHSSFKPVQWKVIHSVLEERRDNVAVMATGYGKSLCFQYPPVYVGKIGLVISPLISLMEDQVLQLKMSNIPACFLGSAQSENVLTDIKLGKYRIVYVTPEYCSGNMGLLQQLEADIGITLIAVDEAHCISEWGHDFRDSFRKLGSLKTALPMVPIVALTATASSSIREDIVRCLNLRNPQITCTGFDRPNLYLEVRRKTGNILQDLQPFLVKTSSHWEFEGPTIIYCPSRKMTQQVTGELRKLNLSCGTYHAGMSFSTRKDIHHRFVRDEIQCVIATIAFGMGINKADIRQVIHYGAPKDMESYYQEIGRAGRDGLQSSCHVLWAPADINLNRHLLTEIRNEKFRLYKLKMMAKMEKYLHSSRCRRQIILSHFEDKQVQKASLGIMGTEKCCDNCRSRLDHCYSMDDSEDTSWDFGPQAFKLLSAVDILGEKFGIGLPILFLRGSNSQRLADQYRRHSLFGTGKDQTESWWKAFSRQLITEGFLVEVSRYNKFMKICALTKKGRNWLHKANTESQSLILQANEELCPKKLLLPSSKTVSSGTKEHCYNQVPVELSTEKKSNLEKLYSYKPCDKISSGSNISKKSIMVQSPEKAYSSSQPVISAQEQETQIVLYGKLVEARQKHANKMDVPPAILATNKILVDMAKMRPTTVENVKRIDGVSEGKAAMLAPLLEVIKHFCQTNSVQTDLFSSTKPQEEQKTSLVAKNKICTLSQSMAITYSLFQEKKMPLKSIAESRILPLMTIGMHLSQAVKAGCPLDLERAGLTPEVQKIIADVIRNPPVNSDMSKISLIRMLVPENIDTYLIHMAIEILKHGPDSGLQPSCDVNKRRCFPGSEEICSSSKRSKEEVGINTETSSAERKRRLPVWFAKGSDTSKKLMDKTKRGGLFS
Source text: Inhibition of DNA repair is proposed as a strategy for combating cancer. Synthetic lethality is an approach that exploits preexisting DNA repair deficiencies in certain tumors to develop inhibitors of DNA repair pathways that compensate for the tumor-associated DNA repair deficiency. Because helicases play critical roles in the DNA damage response and in DNA repair, particularly in actively dividing and replicating cells, characterization of synthetic lethal relationships of DNA helicases may be of value in developing improved anticancer treatment strategies; moreover, small molecules that specifically target a given DNA helicase may be useful for understanding its role in cellular nucleic acid metabolism. The goal of this project is to identify small molecule, non-covalent chemical inhibitors of the Werner syndrome (WS) helicase (WRN), which plays an important role in cell proliferation, the replication stress response, and DNA repair. […] The WRN gene product that is defective in the chromosomal instability disorder has DNA helicase and exonuclease activities and interacts with a number of nuclear proteins to maintain genomic stability. We will employ an optimized high-throughput screening assay that utilizes a fluorescence intensity modulation scheme with a fluorophore and quencher positioned near one another within a duplex deoxyoligonucleotide that contains a single forked structure. After a high-throughput screen of the ~350,000-member Molecular Libraries Small Molecule Repository (MLSMR) collection, followed by data analysis and hit selection, a panel of confirmatory, as well as secondary and ternary, assays will be employed to identify high-confidence WRN inhibitors. Structure-activity relationships will be investigated for the top candidate inhibitor series through medchem expansion. These are the results of the primary screening campaign against the MLSMR. NIH Chemical Genomics Center [NCGC] NIH Molecular Libraries Probe Centers Network [MLPCN] MLPCN Grant: MH096530 Assay Submitter (PI): Robert Brosh, National Institute of Aging
Three muL of reagents (buffer in columns 3 and 4 as negative controls; WRN at 20 nM final concentration in columns 1 and 2 as positive controls; columns 5-48 as test reactions) will be dispensed into a 1536-well Greiner black plate via solenoid-valve based nanoliter dispensers. Compounds (23 nL each in columns 5-48) and control (23 nL each in column 2 as dose-response) will be transferred via a Kalypsys pintool equipped with a 1536-pin array. Plates will be incubated for 15 min at room temperature, and then 1 µL of substrate (100 nM forked duplex oligonucleotide and 2 mM ATP final concentrations) will be added to start reaction, and plate will be transferred into a ViewLux high-throughput CCD imager where reaction progress is measured in kinetic mode using standard red-fluorescence optics (excitation filter 525 nm, emission filter 598 nm).
Further: nearly all actives have a fitted effect of over 55% in size.
On the % scale 0 is the no-effect control and ±100 the full control effect; potency means the concentration at half of the fitted maximal effect.

SMILES | Potency | activity change, negative = inhibition
CCCCCCCCCCCCn1ccc(=N)cc1 |  | -5.13% (inactive)
CC(C)(C)[C@]1(O)C[C@@H]2OC(=O)C[C@@]23C(=O)O[C@@H]2OC(=O)[C@H](O)[C@]213 |  | -2.59% (inactive)
C=C(C)C1(CCCC)C(=O)NC(=S)NC1=O |  | 0.947% (inactive)
CCOP(=O)(OCC)C(NC(=O)c1ccc(C)cc1)C(Cl)(Cl)Cl (stereo not given) |  | 13.7% (inactive)
COc1ccccc1N=Nc1c(O)[nH]c(=S)[nH]c1=O |  | -24.1% (inactive)
COc1ccc(-n2nnnc2C(c2cccc3ccccc23)N2CCC(n3c(=O)[nH]c4ccccc43)CC2)cc1 (stereo not given) |  | -2.03% (inactive)
COc1ccc(-c2nn(CCC#N)cc2C(=O)Nc2ccc(C(C)=O)cc2)cc1 |  | 1.6% (inactive)
CCOC(=O)[C@]12Cc3cc(OC)ccc3[C@H]1N(C(C)C)C(=O)c1ccccc12 |  | -1.64% (inactive)
CC1(C)C(c2ccccc2)=NC(c2cccnc2)=[N+]1[O-] | 50.1 µM (active) | 
O=C1CC(=O)N(Cc2ccccc2)C(=O)N1CCCCCCN1C(=O)CC(=O)N(Cc2ccccc2)C1=O | 28.2 µM (active) | 
CC(=O)N1CN2CN(C(C)=O)CC(C(=O)c3ccc(Br)cc3)(C2)C1 |  | -1.58% (inactive)
O=c1[nH]c(O)c(C=Nc2cc(F)cc(F)c2)c(=O)[nH]1 |  | 2.85% (inactive)
Clc1cccc(Cl)c1Cl |  | -11.3% (inactive)
C=CCN1C(=O)NC(=O)/C(=C/c2ccc(OCC(=O)Nc3ccc(C)cc3)cc2)C1=O |  | -8.42% (inactive)
COc1ccccc1N=C1SCCCN1C |  | 3.59% (inactive)
O=C(N/N=C/c1c(O)n(C2CC2)c(=S)[nH]c1=O)c1ccccc1 |  | -24% (inactive)
O=C(O)COc1ccccc1/C=C1\C(=O)NC(=O)N(CCC2=CCCCC2)C1=O | 39.8 µM (active) | 
O=C1NC(=O)N(c2ccccc2)C(=O)/C1=C/c1ccc([N+](=O)[O-])s1 | 28.2 µM (active) | 
COc1ccc(CCn2c(O)c(C=NCCCn3ccnc3)c(=O)[nH]c2=O)cc1OC |  | 6.66% (inactive)
CC(Cc1cccs1)NCc1ccc(Cl)cc1 (stereo not given) |  | -4.04% (inactive)
Cc1c(C(=O)O)cccc1-n1c(C)cc(/C=C2\C(=O)NC(=O)N(c3ccc4c(c3)OCO4)C2=O)c1C |  | -16.1% [at 11.6 µM] (inactive)
O=c1c2ccccc2nc(CBr)n1-c1ccc(Cl)cc1 |  | 11.3% (inactive)
Cc1ccc2c(c1)=C/C(=C\c1c(O)[nH]c(=O)[nH]c1=O)C(=O)N=2 | 39.8 µM (active) | 
Cc1cccc(N2C(=O)NC(=O)/C(=C\c3cnn(-c4ccccc4)c3)C2=O)c1 | 50.1 µM (active) | 
O=c1[nH]c(=S)[nH]c(O)c1/C=C1\C=Nc2ccccc21 | 50.1 µM (active) | 

SMILES | Potency | activity change, negative = inhibition
COC(=O)C[C@H]1CC[C@H]2NC[C@@H](O)COC[C@@H]2O1 |  | 2.11% (inactive)
CC(=O)C1(O)CCC2C3CCC4=C(Cl)C(=O)CCC4(C)C3CCC21C (stereo not given) |  | 0.713% (inactive)
COc1ccc(S(=O)(=O)NCc2ccc(C(=O)N3CCC4(CC3)OCCO4)cc2)cc1 |  | 3.75% (inactive)
COc1ccc(-c2nc(CS(=O)CC(=O)N3CCC4(CC3)OCCO4)c(C)o2)cc1 (stereo not given) |  | -1.12% (inactive)
CN(C)CC1CCCCC1OC(=O)c1ccc(Cl)c(Cl)c1 (stereo not given) |  | 9.28% (inactive)
CCOc1ccc(-c2cc(C)[n+](CCN(CC)CC)c(-c3ccc(OCC)cc3)c2)cc1 |  | -8.79% (inactive)
O=C(Cc1ccc(Cl)cc1)NCCN1CCN(C(=O)Cc2ccc(Cl)cc2)CC1 |  | 5.8% (inactive)
O=C(O)CCn1cc(C=C2C(=O)NC(=S)NC2=O)c(-c2cccc(Br)c2)n1 | 31.6 µM (active) | 
COc1ccc(N2C(=O)/C(=C/c3ccco3)C(=O)NC2=S)cc1 | 17.8 µM (active) | 
O=C1NC(=O)N(CCc2ccc(F)cc2)C(=O)/C1=C/C=C/c1ccccc1 |  | -13.3% (inactive)
CCOC(=O)[C@]12Cc3ccccc3[C@H]1N(C1CCCCC1)C(=O)c1cc(OC)ccc12 |  | -0.682% (inactive)
CSC1=NP(=S)(SC)N(C)c2nc3n(c21)CCC3 (stereo not given) |  | 7.66% (inactive)
CC(Cc1ccccc1)NCCC(c1ccccc1)c1ccccc1 (stereo not given) |  | -1.92% (inactive)
COC(=O)C1=C(c2cccc(OCc3ccccc3)c2)C[C@@H]2CC[C@H]1N2C(=O)NNCc1ccccc1 |  | -8.99% (inactive)
CCCCCn1c(=O)c(C(=O)Nc2c(C)n(C)n(-c3ccccc3)c2=O)c(O)c2ccccc21 |  | -9.8% (inactive)
N#Cc1ccc(Cn2cc(C(=O)c3ccco3)c3ccccc32)cc1 |  | -15.2% (inactive)
OCC#CC[N+]1(CC#Cc2ccccc2)CCCC1 |  | -12.6% (inactive)
O=C1N=c2ccccc2=C/C1=C\c1c(O)[nH]c(=S)[nH]c1=O |  | -30.7% (inactive)
COC(=O)CN(CCCl)P1(=O)OCCCN1CCCl (stereo not given) |  | 1.67% (inactive)
O=c1[nH]c2ccccc2n1C1CCN(C(c2ccccc2)c2nnnn2Cc2ccccc2)CC1 (stereo not given) |  | -7.52% (inactive)
O=C1NC(=O)N(c2ccc(F)cc2)C(=O)/C1=C/c1ccc2c(c1)CCCN2Cc1ccccc1 |  | -26.4% [at 57.1 µM] (inactive)
CC(C)(C)c1ccc(CN2C(=O)CN=C(c3ccccc3)c3ccccc32)cc1 |  | -15.4% (inactive)
O=C1NC(=O)N(Cc2ccco2)C(=O)/C1=C\c1ccc(-c2ccc(F)cc2)o1 | 31.6 µM (active) | 
O=C(CN1CCCC1=O)NCCc1ccccc1 |  | 0.395% (inactive)
CCCOC(=O)C1C2c3ccccc3C(c3ccccc32)C1C(=O)O (stereo not given) |  | -3.12% (inactive)
